An excerpt weighted towards active compounds, which were near 12% of everything screened.
Sm TGR block = inhibitors of Schistosoma mansoni thioredoxin glutathione reductase; Q962Y6; purified TGR, DTNB reduction, TNB absorbance 405 nm; Potency, µM (top dose mostly 114 µM), for inactives: at the top dose activity change, negative = inhibition, hits mostly inhibitors; hit rate 3% among 360,000; AID 485364; active = well fitted inhibition curve with a large enough effect; inconclusive = small, poorly fitted or top-dose-only effect; inactive = no such curve, though single readings can be large or run the other way; note: potency is the fitted concentration of half-maximal effect; % is set by controls: 0 for no effect and ±100 for the full control effect; nearly all actives have a fitted effect of over 60% in size
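TGR 20 nM + NADPH 100 uM (dispensed conc.), cpd preinc 15 min RT; start with NADPH (500 uM addition) then DTNB (15 mM addition). Kinetic TNB absorbance, 405 nm filter. Four-parameter Hill fit across titration.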
FMDV inh = antivirals against foot and mouth disease virus. FMDV antiviral cell-based qHTS. Potency, µM (highest dose often 57.9 µM), without a hit: top-dose activity change, negative = inhibition, hits mostly inhibitors. hit rate 1.2% among 410,000. AID 1159524; calls by dose curve; tested in HEK293T cells; note: read-out not given here; potency is the fitted concentration of half-maximal effect; % is set by controls: 0 for no effect and ±100 for the full control effect; nearly all actives have a fitted effect of over 45% in size
Shiga toxin inh = inhibitors of Shiga toxin in Vero cells. hit rate 9.2% among 290,000. inhibition, % at 38.7 µM. Vero cells, Shiga toxin protein synthesis inhibition reporter; in the data active = inhibition mostly above about 28%, no sharp cut-off; inactive = mostly below about 43%; note: 0% is about no effect
Cycloheximide cs = affects cycloheximide protein synthesis inhibition readout, counter-screen | cell reporter, cycloheximide protein synthesis inhibition counterscreen | max response, % | hit rate 12% among 300,000 | AID 2314; in the data active = max response mostly above about 13%, no sharp cut-off; inactive = mostly below about 14%; note: read at 38.3 µM for the half of the compounds with a filed dose; 0% is about no effect
An asterisk follows results filed as active; ? = inconclusive; · = no result given; [ ] = remark or other dose.

SMILES	Sm TGR block	FMDV inh	Shiga toxin inh	Cycloheximide cs
O=C(/C=C/c1c(F)cccc1Cl)NCc1ccco1	2%	38%	182*	39*
O=C(Nc1ccc(Oc2cccnc2)cc1)C1CCN(Cc2cc(Cl)ccc2O)CC1	-14%	7.9µM*	23	10
COc1ccccc1OCCC(=O)N1CCN(c2ccccc2OC)CC1	11%	8%	-8	1
COc1cc(/C=C2/CCCC(C(=O)C(F)(F)F)=C2O)ccc1O	35µM*	-10%	17	1
CC(Sc1nccn1C)C(=O)Nc1ccccc1C#N (stereo not given)	11%	-7%	·	·
O=C(/C=C/c1ccccc1[N+](=O)[O-])OCC(=O)c1ccccc1	8%	55%	79*	37*
COc1ccc(-c2csc(Nc3ccc(C)cn3)n2)cc1	4%	-13%	7	11
CC(C)(C)c1ccc(C2CC2C(=O)N/N=C\c2ccc[nH]2)cc1 (stereo not given)	0%	-19%	48	12*
COc1ccc(-n2c(C)cc(C(=O)NC3CCCCC3)c2C)cc1	-10%	·	94*	58*
Cc1cc(C(=O)N/N=C/c2cc(Br)c(Br)o2)n[nH]1	10µM*	4%	80*	23*
CCCCOC(=O)c1ccc(NC(=O)c2ccc3c(c2)CCCN3S(C)(=O)=O)cc1	0%	?	·	·
Nc1nc2c(ncn2C2OC(CO)CC2O)c(=O)[nH]1 (stereo not given)	·	7%	·	·
Cc1cc(C(=O)CS(=O)(=O)c2ccc(F)cc2)cc(C)c1OC(=O)N(C)C	-2%	0%	89*	44*
CCC(=O)Nc1cccc(NC(=S)NC(=O)c2cccc(C)c2)c1	40µM*	0%	114*	60*
COc1cccc(/C=N/NC(=S)Nc2cccc(C(=O)O)c2)c1O	1%	?	30	13
COc1cc(C(=O)Nc2ccc(-c3nnc(-c4ccco4)o3)cc2)cc(OC)c1OC	11%	-12%	19	21
CCOC(=O)c1ccc(CN(Cc2ccc(F)cc2)S(=O)(=O)c2cc(C(=O)Nc3ccccc3CC)ccc2F)cc1	5%	-9%	·	·
COc1ccc(C(=O)N2CCC3(CCN(Cc4nccs4)CC3)CC2)cc1	·	-13%	·	·
Cc1cc2oc(C(=O)N(Cc3ccc(N(C)C)cc3)CC3CCCO3)c(C)c2cc1Cl (stereo not given)	4%	5%	·	·
CCOc1ccccc1NC(=O)Cc1coc2cc(C)ccc12	-1%	-15%	6	8
c1ccc(-c2csc(Nc3cccnc3)n2)cc1	77%	29%	118*	54*
COc1ccc(-c2nc3cc(C)ccc3cc2CN(C(=O)c2cc(C)nn2C)C2CC2)cc1OC	·	-4%	·	·
O=C(CCC(=O)Nc1ccc(Cl)cc1Cl)N/N=C/c1ccc([N+](=O)[O-])o1	?	-25%	38*	2
CC(=O)Nc1ccc(S(=O)(=O)NCCSCc2ccco2)cc1	?	12%	1	-3
COc1ccc(CC(=O)c2ccc(O)cc2O)cc1	8%	39%	59*	49*
SMILES	Sm TGR block	FMDV inh	Shiga toxin inh	Cycloheximide cs
O=C(Nc1cccc2nsnc12)c1cccnc1	-3%	-25%	-9	-2
Cc1cccc(NC(=S)NCCC(C)C)c1	0%	113%	25	20*
O=C(Nc1cccc2cccnc12)c1cccs1	·	·	79	37*
COCCn1c(CCC(=O)Nc2ccc(OC)c(OC)c2)nc2cccnc21	3%	-16%	·	·
Cc1ccn2cc(-c3cc4ccccc4oc3=O)nc2c1	?	-42%	76*	44*
CCCN1C(=O)C2(c3ccccc31)c1c(oc3cc(C)c(C)cc3c1=O)C(=O)N2CCCOC (stereo not given)	4%	17%	·	·
O=C(N/N=C/c1ccnc2ccccc12)c1ccccc1O	2%	12%	32	27*
O=C(Nc1cccc(Cl)c1N1CCCC1)c1ccc([N+](=O)[O-])o1	?	-24%	1	-1
O=C(Nc1ccccc1)Nc1ccc(-n2ccc(C(F)(F)F)n2)cc1	6%	72%	75*	39*
NC(=O)c1c(NC(=O)C(=O)NCCCN2CCOCC2)sc2c1CCCC2	0%	-11%	-3	-2
Cc1ccc([N+](=O)[O-])cc1N/C=C1\CCc2ccccc2C1=O	?	24%	52*	13*
Cc1nc(N2CCCC2)ncc1C(=O)N1CCN(c2ccc(Cl)cc2)CC1	2%	-23%	·	·
COc1ccc(Nc2nc3ccccc3nc2NS(=O)(=O)c2ccc(Cl)cc2)cc1OC	-23%	-10%	·	·
CCCCCN(CCCCC)C(=O)[C@H](CCC(=O)O)NC(=O)[C@H](Cc1ccc(OP(=O)(O)O)cc1)NC(C)=O	·	·	15	14
COCC(=O)Nc1ccccc1C(=O)Nc1ccc(OC)cc1	-21%	56%	51*	22*
O=C(Nc1ccc2nc(SCC(=O)N3CCCC3)sc2c1)c1ccccc1F	3%	0%	·	·
c1ccc(CCNc2nc(-c3ccccn3)cs2)cc1	·	72%	86*	40*
O=c1ccc2c(o1)/C(=C/C=C(Cl)Cl)CCC2	22µM*	-27%	24	20
COCCN1CCN(C(=O)c2ccc3nc(Cc4ccccc4F)oc3c2)CC1	5%	5%	15	9
Cc1ccc(NC(=S)Nc2cccc3ccccc23)cc1	1%	-20%	78*	90*
Cc1ccc2c(CC(=O)N3CCOc4ccc(CN5CCOCC5)cc4C3)cc(=O)oc2c1	·	1%	·	·
CN(C)c1ccc(-c2noc(C3CC(=O)N(c4ccc5c(c4)OCCO5)C3)n2)cc1 (stereo not given)	-3%	-26%	·	·
O=C(CC1C(=O)NCCN1Cc1ccc(F)cc1Cl)NCc1ccon1 (stereo not given)	13µM*	?	-1	-9
O=C(c1ccccc1)N1CCCCC1	·	-15%	·	·
COc1ccc(CCNCC(=O)Nc2ccc(C)c(S(=O)(=O)N(C)C)c2)cc1	-16%	-16%	-6	1
SMILES	Sm TGR block	FMDV inh	Shiga toxin inh	Cycloheximide cs
O=C(CSc1ncnc2ccccc12)Nc1ccc2c(c1)OCCO2	-3%	-17%	63	31*
CC(=O)Nc1ccc(C)cc1	0%	-25%	·	·
Cc1ccc(C(=O)n2nc(C)c(S(=O)(=O)N3CCCCCC3)c2C)cc1	1%	-8%	·	·
COc1cccc2c1OC1(C)CC2NC(=O)N1c1cccc(C(=O)Nc2ccc3c(c2)OCCO3)c1 (stereo not given)	-8%	-25%	93*	33*
N#Cc1c(N2CCSCC2)nsc1-c1ccccc1Cl	-8%	4%	43	29*
CC(C)OCCCNc1ncnc2sc3c(c12)CCCC3	-2%	-13%	·	·
Cc1ccc(NNC2CC(=O)N(c3cccc(Cl)c3)C2=O)cc1 (stereo not given)	45µM*	1%	29	14
COc1ccc(Nc2nc(Cl)nc(Nc3ccc(OC)cc3)n2)cc1	2%	-19%	-3	6
CCS(=O)(=O)Nc1cc(C(=O)N2CCCN(C=O)CC2)c2c(c1)nc(-c1ccccc1)n2C	·	0%	·	·
N#CC(C#N)=NNc1ccc([N+](=O)[O-])cc1	25µM*	-21%	24	2
N#Cc1ccccc1COC(=O)c1ccc(Br)o1	7%	26%	55	26*

Screening data from PubChem BioAssay.
